Compounds with a hit are over-represented: about 2.2% of the library has one in this group of screens.
PAX8 inh HTS = PAX8 transcriptional activity inhibition. RMG-I TPO-luciferase reporter, SteadyGlo, 24 h. inhibition, % at 12.6 µM. hit rate 1.2% among 360,000;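 active means mean replicate inhibition at least 60% with every replicate also reaching 60%; inconclusive means only one of the two criteria is met; inactive means mean below 60% and not all replicates reaching 60%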;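 further: luciferase light reporting Pax8 driven TPO promoter activity; plate controls were median of neutral control wells for no effect and mitoxantrone controls for full effect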
EWS-Fli block = inhibitors of EWS/Fli oncoprotein transcriptional activity; hit rate 0.67% among 350,000; A673 NR0B1-luciferase reporter, viability-normalised; AID 651661; inhibition, % at 12.6 µM;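 active means mean inhibition of at least 50% after viability correction, with every replicate also passing that limit; inconclusive means mean reaches 50% but only one of two replicates passes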;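 further: firefly luciferase signal divided by Alamar Blue viability fluorescence both relative to DMSO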
PGC1a acetyl inh = PGC1a acetylation modulation, inhibitor mode; hit rate 0.17% among 350,000; U2OS PGC1a acetylation, AlphaScreen anti-acetyl-lysine; with virally co-expressed GCN5 acetyltransferase; AID 651687; inhibition, % at 15.6 µM;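 active means every replicate shows inhibition of at least 40%; inconclusive means mean inhibition at least 40% but some replicate below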;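 further: 0% = neutral control wells and 100% = positive control wells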
EBV LMP1 NFkB = inhibitors of Epstein-Barr LMP1-induced NF-kappaB reporter; LMP1-induced NF-kappaB luciferase reporter cells, luminescence; inhibition, % at 12.5 µM; hit rate 0.69% among 350,000; AID 504558; in the data active means inhibition above about 41%; inconclusive means no clear call, values can overlap the other calls;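 further: 0% = neutral control wells and 100% = reference inhibitor control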
LGR2 antag = inhibitors of bursicon-induced Drosophila LGR2 receptor cAMP signaling. HEK293 LGR2, CRE-luciferase, bursicon-stimulated, 4 h. inhibition, % at 9.99 µM. hit rate 0.35% among 380,000. AID 720647;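 active means drop in luminescence signal, shown as inhibition above about 50% in the replicate tests, limit read from the data, passing the limit was not always enough; inconclusive means probably only some replicates passing the limit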;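 further: agonist challenge used bursicon conditioned medium at about half maximal strength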
TRPM1 prom inh = reduces MITF-dependent TRPM1 promoter luciferase signal; SK-MEL-5 TRPM1 promoter luciferase, 24 h; inhibition, % at 12.5 µM; hit rate 0.83% among 330,000; AID 488899;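 active means mean inhibition across replicates of 60% or more, whatever share of single replicates reaches that level; inconclusive means some that reach 60%, reason not given; inactive means mean inhibition across replicates below 60%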
Numbers without * were called inactive; u = inconclusive; x = no result shown.

SMILES | PAX8 inh HTS | EWS-Fli block | PGC1a acetyl inh | EBV LMP1 NFkB | LGR2 antag | TRPM1 prom inh
CO[C@H]1CN(C)C(=O)c2cc(NC(=O)c3ccccc3F)ccc2OC[C@H](C)N(C(C)=O)C[C@H]1C | -34.4 | 16.4 | 0.0 | x | -11.7 | x
O=C(O)c1ccccc1Nc1cccc(OCc2ccc3ccccc3n2)c1 | 7.8 | -14.1 | x | 82.0* | -38.6 | 0.2
O=C([C@@H]1N[C@@H]2c3ccc(C4=CCCCC4)c(=O)n3C[C@@H]2[C@H]1CO)N1CCC(Cc2ccccc2)CC1 | x | -7.9 | x | x | -27.6 | x
C[C@H]1CCCCO[C@@H](CN(C)C(=O)Nc2ccc(C(F)(F)F)cc2)[C@@H](C)CN([C@@H](C)CO)C(=O)c2cc(NS(=O)(=O)c3cccs3)ccc2O1 | 61.7* | 14.0 | 14.9 | x | 6.2 | x
CCC1=Nc2cc(C(=O)NCc3ccco3)ccc2Sc2ccc(C)cc21 | 83.8* | 16.8 | x | 20.3 | x | 42.4
COc1ccc(-c2nn(-c3ccccc3)cc2/C=N/N2C(=O)CSC2=S)cc1 | x | x | -8.0 | -17.6 | x | 104.3*
Cc1ccc(S(=O)(=O)NCC[C@@H]2CC[C@H](NC(=O)Nc3cccc(F)c3)[C@@H](CO)O2)cc1 | 0.2 | 5.6 | 3.4 | x | 24.5 | x
C[C@@H]1CN([C@@H](C)CO)C(=O)c2cc(NC(=O)CCC(F)(F)F)ccc2O[C@@H]1CN(C)Cc1ccc(Cl)c(Cl)c1 | 22.6 | x | -9.2 | x | 15.8 | x
CN1c2ccc(-c3ccccc3)cc2[C@H]2[C@H](CCN2C(=O)CN2CCOCC2)[C@H]1CO | 24.8 | 5.8 | 3.1 | x | 8.2 | x
COc1ccc(Cc2nnc(N/N=C/c3ccc(Br)cc3)[nH]c2=O)cc1OC | -9.5 | 8.2 | -1.8 | -4.0 | 10.7 | -12.3
N#C[C@H]1[C@H](c2ccc(C#Cc3ccccc3F)cc2)[C@H](CO)N1C(=O)C1CC1 | 1.9 | -35.6 | 14.0 | x | 61.9* | x
CNC[C@H]1Oc2c(NC(=O)Nc3c(C)noc3C)cccc2C(=O)N([C@H](C)CO)C[C@@H]1C | -11.4 | -10.8 | 1.2 | x | -9.9 | x
NC1=C(Br)C(=O)c2ccccc2C1=O | 22.1 | 4.0 | 10.1 | -1.6 | x | 70.6*
COc1ccc(C[C@@H]2CCc3cnnn3COC[C@@H](c3ccccc3)NC2=O)cc1 | 8.4 | 1.1 | x | x | -14.4 | x
COc1ccc(NC(=O)Nc2ccc3c(c2)C(=O)N([C@H](C)CO)C[C@H](C)[C@H](CN(C)C(=O)CCCN(C)C)OCCCC[C@@H](C)O3)cc1 | x | -8.8 | 4.5 | x | 1.3 | x
COc1cc(-c2nnc(COC(=O)C3c4ccccc4Oc4ccccc43)o2)cc(OC)c1OC | x | x | -0.2 | -3.6 | x | -13.9
O=C(Nc1nnc(N2CCCCCC2)s1)c1cc(-c2ccc(Br)cc2)on1 | -17.5 | -11.1 | 5.8 | 86.3* | x | -17.5
COc1ccc(NC(=S)N(CCCN2CCOCC2)Cc2ccccn2)cc1 | 10.7 | 4.2 | x | 3.4 | 4.3 | 3.2
COc1ccc(S(=O)(=O)N(C)C[C@H]2OCCCC[C@@H](C)Oc3ccc(N(C)C)cc3C(=O)N([C@H](C)CO)C[C@H]2C)cc1 | 48.7 | -7.3 | -6.8 | x | -26.8 | x
O=C(N/N=C/c1ccc([N+](=O)[O-])o1)c1ccccc1-n1cccc1 | 15.6 | 23.4 | -12.4 | -13.8 | 10.5 | 77.7*
C[C@@H]1CCCCO[C@@H](CN(C)CC2CCCCC2)[C@@H](C)CN([C@@H](C)CO)C(=O)c2cc(NS(=O)(=O)c3ccc(F)cc3)ccc2O1 | 72.2* | 1.6 | -5.6 | x | 2.9 | x
C[C@@H]1CCCCO[C@@H](CN(C)C(=O)NC2CCCCC2)[C@H](C)CN([C@H](C)CO)C(=O)c2cc(NC(=O)Nc3ccc(F)cc3)ccc2O1 | 73.9* | 9.9 | -10.4 | x | 5.1 | x
O=C(c1cc(S(=O)(=O)NCc2ccco2)ccc1Br)N1CCOCC1 | 2.8 | 5.9 | -5.3 | 70.9* | 7.1 | 6.0
CN(C)c1nc(N)nc(-c2cccnc2)n1 | x | x | 11.8 | -4.8 | -23.2 | -3.5
C[C@@H]1CN([C@H](C)CO)C(=O)c2cc(/C=C/c3ccccc3)cnc2O[C@@H]1CN(C)S(C)(=O)=O | x | -3.9 | -2.7 | x | -12.9 | x
SMILES | PAX8 inh HTS | EWS-Fli block | PGC1a acetyl inh | EBV LMP1 NFkB | LGR2 antag | TRPM1 prom inh
O=C(CCl)N1c2ccccc2OCC1c1ccccc1 (centres undefined) | -1.3 | -0.4 | x | 0.9 | -12.6 | 7.8
Cc1ccc(C(=O)c2cc([N+](=O)[O-])ccc2N2CCCCC2)c(C)c1 | 89.2* | 48.4 | x | 2.0 | 5.5 | 31.1
C[C@H]1CN([C@@H](C)CO)C(=O)Cc2cc(NS(=O)(=O)c3ccc(Cl)cc3)ccc2O[C@@H]1CN(C)Cc1ccc(Oc2ccccc2)cc1 | 47.8 | 60.2* | 11.6 | x | 16.5 | x
COc1cccc(-c2ccc3c(c2)O[C@H](CN(C)C)[C@H](C)CN([C@H](C)CO)S3(=O)=O)c1 | x | -7.5 | -8.8 | x | 33.6 | x
CC(C)NC(=O)Nc1ccc2c(c1)C(=O)N([C@H](C)CO)C[C@H](C)[C@H](CN(C)CC1CCCCC1)OCCCC[C@@H](C)O2 | 6.1 | x | 1.1 | x | 2.1 | x
CC(=O)N1CCCCN2[C@H](C1)[C@H](c1ccc(-c3cccc(C)c3)cc1)[C@@H]2CO | 74.0* | 7.0 | -9.7 | x | -1.3 | x
C[C@@H]1CCCCO[C@H](CN(C)CC2CCCCC2)[C@@H](C)CN([C@H](C)CO)C(=O)c2cc(NC(=O)CCCCCC(=O)Nc3ccccc3N)ccc2O1 | x | x | x | x | 7.5 | x
COc1cc2sc3ccc(C#Cc4ccc(N)cc4)cc3c(=O)c2cc1OC | 56.7 | 20.8 | x | -11.2 | -28.0 | -7.9
N#C[C@@H]1[C@H](c2ccc(C#Cc3ccccc3F)cc2)[C@H](CO)N1C(=O)C1CCCC1 | 39.7 | 1.1 | 3.0 | x | 21.7 | x
O=C(NCC1OCCc2ccccc21)c1ccc(NC(=O)c2ccc(Cl)cc2)cc1 (centres undefined) | 34.2 | x | 3.9 | 20.9 | 10.9 | 69.2*
CC(=O)Nc1ccccc1C(=O)C(=O)Nc1ccc(C)c(F)c1 | 68.9* | -111.4 | x | -22.5 | -25.3 | -31.3
C=CCNC(=O)[C@@H]1[C@H]2C(=O)O[C@H](c3ccccc3)[C@H](c3ccccc3)N2[C@H](c2ccccc2OCCO)[C@@]12C(=O)N(C(=O)OCCOC)c1ccccc12 | 86.8* | 7.3 | x | x | x | x
COCC(=O)N1C[C@H]2[C@@H](c3ccccc31)[C@@H](CO)N2C(=O)C1CCOCC1 | -18.6 | -3.5 | 6.0 | x | 10.4 | x
Cc1ccc(NC(=S)N(CCCN2CCOCC2)Cc2ccccn2)cc1 | 110.4* | 2.9 | x | -8.3 | -2.4 | -2.0
C[C@@H]1CN([C@H](C)CO)C(=O)c2cc(NC(=O)Nc3ccc(C(F)(F)F)cc3)ccc2O[C@@H](C)CCCCO[C@@H]1CN(C)Cc1ccc2c(c1)OCO2 | 89.5* | 38.1 | -20.9 | x | 9.0 | x
Cc1cccc(N2CCN(C(=O)c3cc(S(=O)(=O)N4CCCC4)cn3C)CC2)c1C | 27.1 | 65.2* | 9.8 | -7.2 | -11.8 | x

High-throughput results deposited in PubChem BioAssay by Broad Institute.
